# Measurements taken from PubChem BioAssay AID1347043 (National Center for Advancing Translational Sciences (NCATS), 2019).
# Out of some 76,000 compounds screened, about 1,900 (2.5%) were called active. Roughly 5% stayed inconclusive and do not appear here. The list comes from a sample in which actives are over-represented; it also holds similar structures and randomly drawn compounds. Values without a mark were called inactive. Calls follow the shape of the dose curve; as a rule, active = well fitted inhibition curve with a large enough effect; inconclusive = small, poorly fitted or top-dose-only effect; inactive = flat fitted curve, though single readings scatter.
# Molecular target: Luciferin 4-monooxygenase (Photinus pyralis) (UniProt P08659)
# Sequence (P08659 whole entry, looked up): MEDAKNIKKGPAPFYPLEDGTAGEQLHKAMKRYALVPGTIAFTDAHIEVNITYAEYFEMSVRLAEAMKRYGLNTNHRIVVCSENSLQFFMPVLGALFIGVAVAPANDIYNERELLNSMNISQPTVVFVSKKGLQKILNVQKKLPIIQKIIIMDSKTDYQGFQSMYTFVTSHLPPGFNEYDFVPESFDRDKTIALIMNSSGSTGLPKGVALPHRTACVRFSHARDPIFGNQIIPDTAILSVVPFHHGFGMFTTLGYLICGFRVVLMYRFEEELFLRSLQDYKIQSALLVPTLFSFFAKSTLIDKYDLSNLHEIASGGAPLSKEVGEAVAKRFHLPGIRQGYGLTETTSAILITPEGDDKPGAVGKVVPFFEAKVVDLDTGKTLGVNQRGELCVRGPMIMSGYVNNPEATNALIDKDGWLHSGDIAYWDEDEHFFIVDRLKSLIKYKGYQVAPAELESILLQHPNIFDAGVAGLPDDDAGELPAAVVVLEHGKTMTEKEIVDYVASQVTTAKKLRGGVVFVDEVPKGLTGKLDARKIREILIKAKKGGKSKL
# Assay: Firefly luciferase inhibition profiling of diverse chemical library using quantitative high-throughput screening; also: nearly all actives have a fitted effect of over 65% in size
# Conditions: purified P. pyralis luciferase, luminescence, biochemical; series mostly up to 115 µM; activity change, negative = inhibition: at the top concentration
# Excerpt: Firefly (Photinus pyralis) luciferase is one of the most commonly used transcriptional reporters for a number of reasons. It is considered one of the more dynamically responsive reporters - that is, responsive to changes in reporter transcription - as it requires no post-translational modifications and is enzymatically active directly after protein synthesis (Wood, 1998). Additionally, the half-life of the luciferase protein is short relative to other reporter-gene products (Wood, 1995). Whereas reporters with long half-lives potentially allow for increased signal due to accumulation of reporter-gene product, once accumulated in the cell, dynamic changes in reporter-gene expression may be difficult to detect(Fan and Wood, 2007; Almond et al., 2004). It has been shown that wild-type P. pyralis luciferase has a half-life of approximately four hours in mammalian cells (Thompson et al., 1991). Firefly luciferase reporter-gene assays are also generally considered one of the most sensitive assay types (Wood, 1995; Wood, 1998). Although light produced in a bioluminescence reaction is of lower intensity than that produced during fluorescence emission, this is offset by little to no background light inherent to luminescent assays. Thus the luciferase reporter can be expressed at much lower levels than fluorescent proteins while still providing robust signal. However, it was initially observed, in 1991, by Thompson et al., that compounds that resemble the substrates of firefly luciferase (FLuc) can act as competitive inhibitors of the enzyme, and that these compounds, upon interaction with luciferase in the cell, can actually stabilize the protein and increase its half-life. Accumulated intracellular FLuc protein can be measured as an increase in luminescence signal, upon addition of detection reagents (which contain high concentrations of FLuc substrates) commonly used in high-throughput screening. In cell-based reporter gene assays that use FLuc as the reporter gene to quantitate the potential influence of a given compound against the target biology, this apparent increase in luminescence can mistakenly be interpreted as identification of a compound that is active against the target of interest. FLuc inhibitory compounds that stabilize the FLuc protein will give an identical read-out, making it difficult to distinguish compounds that are active against the target from those active against FLuc. In summary, the results generated here constitutes a valuable resource for the scientific community and provides insight on identifying compounds with inhibitory activity for the commonly-used reporter, firefly luciferase. References: -Almond, B., Zdanovsky, A., Zdanovskaia, M., Ma, D., Stecha, P., Paguio, A., Garvin, D., and Wood, K. (2004). Introducing the Rapid Response Reporter Vectors. Promega Notes 87, 18-22. -Fan, F., and Wood, K.V. (2007). Bioluminescent assays for high-throughput screening. Assay Drug Dev Technol 5, 127-136. -Thompson, J.F., Hayes, L.S., and Lloyd, D.B. (1991). Modulation of firefly luciferase stability and impact on studies of gene regulation. Gene 103, 171-177. -Wood, K.V. (1998). The chemistry of bioluminescent reporter assays. Promega Notes 65, 14-20. -Wood, K.V. (1995). Marker proteins for gene expression. Curr Opin Biotechnol 6, 50-58.
# Reagents: 50mM Tris acetate, pH 7.5; 10mM Mg acetate; 10uM D-luciferin (Sigma #L9504); 10uM ATP; 0.01% Tween-20; 0.05% BSA; 10nM P. pyralis luciferase (Sigma #L9506) Control compounds used were two known firefly luciferase inhibitors (compounds (2) and (5) in Auld et al., 2010), and DMSO. Assay Summary: Three microliters containing firefly luciferase substrates in buffer (final concentrations: 50mM Tris acetate, pH 7.5, 10mM Mg acetate, 0.01% Tween-20, 0.05% BSA, 10uM D-luciferin, and 10uM ATP) are dispensed into each well of a Greiner white, solid-bottom 1536-well format plate using a flying reagent dispenser (FRD). […]
# % is scaled to controls: 0 for no effect and ±100 for the full control effect.
SMILES,"activity change, negative = inhibition",Potency
CCOC(=O)C1CCN(C(=O)c2ccc(-c3ccc(N4CCCCCC4)nc3)cc2)CC1,-15.5%,–
CC(C)C(=O)N1CCCC(c2nc(-c3ccccc3)no2)CCNC(=O)CC1 (configuration not stated),-3.93%,–
Cc1cccc(-c2cccc(NC(=O)C3CCCN(C(=O)CC(F)(F)F)C3)c2)c1 (configuration not stated),–,11.2 µM (active)
O=C1CN(Cc2ccc(-c3ccccc3)cc2)CCN1c1cc(Cl)ncn1,-11.2%,–
COCCc1noc(CC2CCOC3(CCN(C(=O)Nc4ccc5c(c4)OCCO5)CC3)C2)n1 (configuration not stated),–,35.5 µM (active)
CN1c2cc(C(=O)Nc3ccc(F)cc3)ccc2C(=O)N2CCCCC21 (configuration not stated),–,25.1 µM (active)
CC1(NC(=O)C2CC2)CN(c2ccc(OC(F)(F)F)cc2)C1,-6.69% [at 172 µM],–
O=C(NC1CCCN(c2cc(-c3ccccc3)[nH]n2)C1)c1cccc(Cl)c1 (configuration not stated),-10%,–
Cc1ccc(C2Cn3nnc(C(=O)N4CCN(C(=O)COc5cccc(C)c5)CC4)c3CO2)cc1 (configuration not stated),7.9%,–
O=C([C@@H]1C[C@H](Oc2ccccc2)CN1C(=O)CN1CCCCCC1)N1CCCC1,-13.3%,–
O=C(NC1CCCN(c2cc(-c3ccc(Cl)cc3)[nH]n2)C1)c1ccccc1F (configuration not stated),-11.6%,–
COc1ccc(C2Cn3nnc(C(=O)N4CCN(C(=O)c5ccc(C)cc5C)CC4)c3CO2)cc1 (configuration not stated),-19.6%,–
O=C(CCc1ccccc1)NCCn1cccc1-c1nc(-c2ccc3c(c2)OCO3)no1,–,50.1 µM (active)
COc1ccc(-c2ncc3c(n2)OCCN(CC2CC2)C3=O)cc1,–,1.26 µM (active)
Cc1cccc(-c2noc([C@@H]3Cc4nc[nH]c4CN3C(=O)Nc3ccccc3)n2)c1,–,50.1 µM (active)
CC[C@H]1CN(C(=O)c2ccc(F)cc2)CC[C@H]1CC(=O)Nc1ccccc1,13.4% [at 172 µM],–
CC(C)NC(=O)N1Cc2[nH]cnc2C[C@H]1c1nc(-c2ccc(Cl)cc2)no1,-14.5% [at 172 µM],–
COc1ccccc1-c1cc(-c2cn[nH]c2)c2cncn2c1,-6.95% [at 230 µM],–
Cn1ccc(Nc2cc3c(cn2)CN(CCc2ccccc2)CCN3)n1,3.4% [at 172 µM],–
Cc1noc(-c2cccc(OC3CN(C(=O)c4ccco4)C3)c2)n1,-3.66%,–
Cn1cc(CC(=O)N2CCCc3ncc(C(N)=O)cc32)c2ccccc21,3.17% [at 172 µM],–
N#Cc1ccc(O[C@@H]2COCC[C@H]2NC(=O)CCCn2cccn2)cc1,0.744%,–
CCn1c(CN(C)C)nnc1C1CCN(Cc2ccc(-n3ccnc3)cc2)CC1,-2.73%,–
CCn1nccc1C(=O)N1CCCC1c1cc(C)no1 (configuration not stated),-9.45%,–

SMILES,"activity change, negative = inhibition",Potency
N#Cc1cc2c(nc1N1CCN(C3CCCC3)C(CCO)C1)CCCC2 (configuration not stated),3.08%,–
COc1ccccc1C(=O)NCc1ccnc2[nH]ccc12,-9.82% [at 172 µM],–
COc1ccc(Nc2nc(-c3cccc(OC)c3OC)no2)cc1,–,22.4 µM (active)
COc1ncccc1-c1cc(-c2cn[nH]c2)c2cncn2c1,10% [at 230 µM],–
CCn1cnnc1CC1CCN(C(=O)c2cc(-c3ccc(F)cc3)nc3ccccc23)CC1,–,14.1 µM (active)
COCc1nc(-c2ccc(NC(=O)Cn3nc4c(cc3=O)CCCC4)cc2)n[nH]1,5.99%,–
O=C(NC1CCCN(c2cc(-c3ccc(F)cc3)[nH]n2)C1)c1ccc(Br)cc1 (configuration not stated),2.67%,–
COc1ccc(CN2CCC3(COc4ccccc4C(=O)N3)C2)cc1 (configuration not stated),2.84%,–
C=CCN(C)C(=O)[C@@H](C)C1CC[C@@]2(C)Cc3sc(Nc4c(Cl)cccc4Cl)nc3[C@@H](C)[C@@H]2[C@H]1O (some centres not stated),-23.1%,–
O=C(NCc1c[nH]c2ncccc12)c1ccccn1,-11% [at 172 µM],–
Cc1cccnc1NC(=O)C1c2ccccc2C(=O)N(C2CCCC2)C12CCCC2 (configuration not stated),-10%,–
CCc1cccc(C)c1NC(=O)Cn1ccn2nc(-c3ccc(F)cc3)c(CO)c2c1=O,9.89%,–
CC(C)CCN1CCC2(CC1)CC(=O)c1ccc(Cl)cc1O2,–,44.7 µM (active)
CN1CCCN(c2ccc(C(=O)N3CCC(N4CCOCC4)CC3)cn2)CC1,-13.3%,–
CC(=O)Nc1cccc(-c2nnc3n2CCCC3)c1,3.08%,–
O=C(Nc1cccc(F)c1)N1CCCC(CN2CCOCC2)CC1 (configuration not stated),-4.29%,–
COc1ccc(-c2ccc3ncc(Nc4ccc(C(F)(F)F)cc4)n3n2)cn1,4.32% [at 172 µM],–
CN1C(=O)CC(C(=O)O)C12CCN(CCc1ccccn1)CC2 (configuration not stated),-1.6%,–
CN(C)c1cccc(Nc2cc3c(cn2)NCCN(Cc2ccccc2)C3)c1,6.72% [at 172 µM],–
CC(=O)N1CCc2sc(C(=O)NCc3ccc(F)cc3Cl)cc2C1,-11%,–
Cc1ccc(NC(=O)Cn2cccc2-c2nc(-c3ccc4c(c3)OCO4)no2)cc1Cl,-6.96%,–
CCOC(=O)c1ccc(NC(=O)N2Cc3[nH]cnc3C[C@H]2c2nc(-c3ccc(Cl)cc3)no2)cc1,-15.6%,–
CN(C)c1ccc(NC(=O)COc2ccc(-c3nnc4n3CCCC4)cc2)cc1,1.38%,–
